Source: PubChem BioAssay
Rows were chosen to be rich in hits. Some 12% of all compounds tested hit in one or more screens of this group.
HP1b chromo inh – inhibitors of HP1-beta chromodomain binding to methylated histone tails; P83916; AlphaScreen HP1-beta / biotin-H3K9me3 peptide binding; Potency, µM (doses to about 114 µM), for inactives: at the top dose activity change, negative = inhibition, usual class: inhibitors; 390,000 tested, 0.56% active; also: nearly all actives have a fitted effect of over 70% in size
Target sequence (P83916 whole entry, looked up): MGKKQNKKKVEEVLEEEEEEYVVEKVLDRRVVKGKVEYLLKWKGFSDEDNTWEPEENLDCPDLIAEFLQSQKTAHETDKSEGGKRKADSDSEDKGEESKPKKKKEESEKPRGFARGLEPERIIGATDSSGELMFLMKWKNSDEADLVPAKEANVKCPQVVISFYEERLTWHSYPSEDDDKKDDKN
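Compound inhibition of the preformed complex between 50 nM HP1-beta and 50 nM biotinylated H3K9me3 peptide was read by AlphaScreen. Buffer was PBS pH 7.4 with 0.01% Tween-20. Incubations ran 30 min at room temperature, with 10 ug/mL donor/acceptor beads.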
JMJD2A Tudor – inhibitors of human JMJD2A Tudor domain. O75164. AlphaScreen JMJD2A-Tudor / H3K4me3 peptide binding. Potency, µM (series often up to 114 µM), without a hit: at the highest dose activity change, negative = inhibition, actives largely listed as inhibitors. 390,000 tested, 4.4% active; also: % is scaled to controls: 0 for no effect and ±100 for the full control effect; nearly all actives have a fitted effect of over 50% in size
PLK1 PBD inh – inhibitors of human PLK1 polo-box domain binding; Potency, µM, without a hit: max response, negative = inhibition, most hits filed as inhibitors; Plk1 PBD binding of FITC phosphopeptide, fluorescence polarization; P53350; 360,000 tested, 2.8% active; also: series mostly up to about 57 µM; % is scaled to controls: 0 for no effect and ±100 for the full control effect; nearly all actives have a fitted effect of over 65% in size
BAZ2B block – blocks human BAZ2B; Q9UIF8; AlphaScreen BAZ2B-H3K14Ac peptide displacement; Potency, µM (series often up to 114 µM), for inactives: at the highest dose activity change, negative = inhibition, actives largely listed as inhibitors; 360,000 tested, 4.4% active; AID 504333; also: % is scaled to controls: 0 for no effect and ±100 for the full control effect; nearly all actives have a fitted effect of over 60% in size
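AlphaScreen luminescence quantifies BAZ2B engagement of H3K14Ac peptide; the protein and biotinylated peptide are both at 50 nM final, buffer PBS pH 7.4 with 0.01% Tween-20, all steps at room temperature.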
G9a block – G9a (human) methyltransferase inhibition. G9a H3K9 monomethylation, AlphaScreen, 2 h. Potency, µM (titrated, usually from 102 µM), for inactives: top-dose activity, negative = inhibition, usual class: inhibitors. 350,000 tested, 8.8% active. AID 504332; also: % is scaled to controls: 0 for no effect and ±100 for the full control effect; nearly all actives have a fitted effect of over 75% in size
Target sequence (Q96KQ7 913-1193 limits assumed): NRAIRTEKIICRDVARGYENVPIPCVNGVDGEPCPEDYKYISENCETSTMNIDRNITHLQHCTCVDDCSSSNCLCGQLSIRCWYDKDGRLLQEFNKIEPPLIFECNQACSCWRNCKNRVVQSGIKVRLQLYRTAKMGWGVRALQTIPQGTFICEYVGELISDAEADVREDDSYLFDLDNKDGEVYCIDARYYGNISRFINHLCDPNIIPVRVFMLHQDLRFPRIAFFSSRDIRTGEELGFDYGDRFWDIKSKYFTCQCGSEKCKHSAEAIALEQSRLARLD
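Step 1: enzyme (final 20 nM) with compound, 15 min RT. Step 2: substrate peptide 500 nM and SAM 20 uM, 2 h RT. Step 3: anti-H3K9me1 antibody and AlphaScreen beads, 10 min, then plate read.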
Sfp PPTase inh – inhibitors of Bacillus subtilis Sfp phosphopantetheinyl transferase; Q9F4F7; AID 1490; 310,000 tested, 3.5% active; Biochemical Sfp PPTase activity, qHTS; Potency, µM, without a hit: largest response in the series, negative = inhibition, hits mostly inhibitors;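 also: the enzyme is Sfp with the accession as filed and its product quenches rhodamine fluorescence; 0% = enzyme reaction without inhibitor and -100% = no enzyme wells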
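Compounds were incubated with enzyme (final 15 nM) for 15 min at room temperature before substrate addition started the reaction. Fluorescence at 525 nm excitation, 598 nm emission was recorded immediately and after 30 minutes.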
Active calls of the source: *; ? = inconclusive; . = not tested or not shown; [ ] = remark or other dose. Calls follow the shape of the dose curve; as a rule, active = well fitted curve in the direction sought with a large enough effect; inconclusive = small, poorly fitted or top-dose-only effect, or another doubt; inactive = no such curve, though single readings can be large; an effect the other way counts as inactive or inconclusive. Potency is read from the fitted curve at half-maximal effect.

SMILES | HP1b chromo inh | JMJD2A Tudor | PLK1 PBD inh | BAZ2B block | G9a block | Sfp PPTase inh
CCN(CC)S(=O)(=O)c1cc(NC(=O)C2CC(=O)N(Cc3ccccc3)C2)ccc1Cl (stereo not given) | 18% | -25% | -1% | -7% | -7%[12.7 µM] | .
Cc1cccc(NC2=C(C#N)C(=O)NC3(CCCC3)S2)c1 | 46% | -3% | 7% | -18% | ? | 18µM*
Cc1cccc(N=Cc2c(O)cc(C)oc2=O)c1 | 5% | -7% | -7% | 12% | ? | 12%
CC1(C)N=C(SCc2ccc(F)cc2)c2ccccc2N1 | 350% | 214% | . | 203%[57.1 µM] | 107%[59 µM] | .
Cc1nc2c(C(=O)NCc3ccccc3)c[nH]n2c(=O)c1Cc1ccccc1Cl | ? | -23% | . | -14% | -25%[59 µM] | .
CCN(CC)c1ccc(NC(=O)c2ccc(=O)[nH]c2)cc1S(=O)(=O)Nc1ccccc1OC | ? | ? | 4.7µM* | . | 2.5µM* | 14µM*
Cc1ccc2c(CC(=O)OCc3csc(C)n3)coc2c1 | 28% | 18% | -3% | 41% | 1%[59 µM] | 12%
COc1ccc(C(=O)c2oc3ccccc3c2N)cc1 | 52% | 5% | 0% | 9% | -7%[12.7 µM] | 79µM*
CCC(C(=O)N1CCN(c2cccc(Cl)c2)CC1)c1ccccc1 (stereo not given) | 44% | 27% | -1% | 20% | -6%[12.7 µM] | -1%
COc1ccccc1/C=C(/C(=O)OCC(=O)Nc1ccccc1C)c1ccccc1 | 29% | -18% | 5% | -5% | ? | -20%
O=C1/C(=C/c2ccc(C(=O)O)cc2)CCC/C1=C\c1ccc(C(=O)O)cc1 | 33% | -11% | -11% | 3% | -44%[59 µM] | -26%
Cc1nnc(SCC(=O)NCc2ccc3c(c2)OCO3)[nH]c1=O | 24% | -17% | -2% | -32% | 50µM* | ?
Cc1sc2ncn(CC(=O)N3CCC(C(N)=O)CC3)c(=O)c2c1S(=O)(=O)N1CC(C)CC(C)C1 (stereo not given) | -95% | 100µM* | -5% | 3% | -1% | 14%
CN(c1ccccc1)c1nc(C#N)nc(N2CCOCC2)n1 | 32%[57 µM] | 2%[57.1 µM] | . | . | . | .
CNc1nc(-c2ccc([N+](=O)[O-])cc2)cs1 | 0% | -13% | -11% | 9% | -38%[59 µM] | -12%
CCOc1ccc(C(=O)N/N=C/c2cc(Cl)ccc2[N+](=O)[O-])cc1 | -11% | ? | 0% | 56µM* | -45%[59 µM] | -11%
Cc1cccc(CN2CCN(c3ncccn3)CC2)c1 | ? | 2.8µM* | -1% | ? | . | ?
Cc1ccc(C(=O)OCC(=O)N2CCOCC2)cc1 | -8% | -10% | 2% | 4% | 18% | 17%
CCOCCCNC(=S)N(CCN(C)C)Cc1cc2cc3c(cc2[nH]c1=O)OCCO3 | 44% | -7% | -7% | -34% | 50µM* | -25%
Cc1onc(C(=O)Nc2ccccc2C(F)(F)F)c1[N+](=O)[O-] | 36% | -12% | -10% | -4% | . | 12%
O=S(=O)(Cc1ccc(Cl)cc1)NCc1ccc2c(c1)OCO2 | 30% | -3% | 1% | 2% | 58% | 14%
CCN(CC(=O)Nc1ccc(NC(C)=O)cc1)C(=O)CN1C(=O)NC(C)(c2ccc3ccccc3c2)C1=O (stereo not given) | 41% | -20% | -8% | . | . | .
CCCCCCn1c(=O)n2n(c1=O)C[C@]1(OC(=O)NCc3ccccc3)CN(S(=O)(=O)c3ccc(C)cc3)C[C@]1(O)C2 | . | . | -3% | . | . | .
CSc1nc(N)c2ncn([C@@H]3O[C@H](COP(=O)(O)OP(=O)(O)OP(=O)(O)O)[C@H](O)[C@H]3O)c2n1 | . | . | . | . | 49%[12.7 µM] | .
S=C1NC2=C(CCCC2=C2SCCCS2)C(c2ccccc2)N1 (stereo not given) | 17% | -2%[11.4 µM] | -25% | ? | 0.79µM* | -12%
SMILES | HP1b chromo inh | JMJD2A Tudor | PLK1 PBD inh | BAZ2B block | G9a block | Sfp PPTase inh
CCn1nnc(NC(=O)c2cccnc2)n1 | -18% | -5% | ? | -30% | 40µM* | -28%
CC(=O)Oc1ccc(/C=N/NS(=O)(=O)c2ccc(C)cc2)c(OC(C)=O)c1 | 29% | -20% | -11% | -22% | 40µM* | 5%
O=C(Nc1ccccc1)Nc1cccc(C(F)(F)F)c1 | 37% | -15%[11.4 µM] | -6% | -1% | 45% | 8%
O=S(=O)(c1ccc(Cl)cc1)c1nc(-c2cccs2)oc1N1CCCCC1 | ? | ? | . | 14µM* | 14µM* | .
COCCCNC(=O)C(C#N)c1nc2ccccc2nc1N1CCCC1 (stereo not given) | 34% | -6% | ? | ? | 40µM* | -24%
CCOCCCNCC(=O)Nc1ccccc1N1CCOCC1 | ? | 4µM* | -5% | 35µM* | 11µM* | -25%
CSc1nc(C)cc(C)c1C#N | 55% | 16% | 2% | -19% | 57% | 4%
CC1=CC(=C(C#N)c2nc3ccccc3s2)C=C(C)N1CC1CCCO1 (stereo not given) | 80% | 31% | 27µM* | 22% | 18% | -8%
COc1ccc(CN(Cc2ccco2)C(=O)COc2ccc(Cl)cc2C)cc1 | 67% | 3% | . | 32% | 69%[59 µM] | .
COc1ccccc1N1CCN(C(=O)c2sc3ncnc(N4CCN(c5ccccn5)CC4)c3c2C)CC1 | -5% | -32% | -6% | ? | -23% | -3%
Cc1cc(O)c(/C=N/Nc2ccccc2Cl)c(=O)o1 | 17% | 56µM* | -7% | -4% | 1.4µM* | -11%
CCCC(C)c1nnc(NC(=O)CS(=O)(=O)Cc2ccccc2)s1 (stereo not given) | ? | -29% | 14µM* | -6% | 8.9µM* | -29%
Cc1cccc(N2C(=O)CC(Sc3ccccc3C(=O)O)C2=O)c1 (stereo not given) | 38% | 45µM* | -23% | -3% | ? | 56µM*
CCOc1c(Cl)cc(CNCc2ccccn2)cc1OC | 61% | -25% | 1% | 56µM* | 40µM* | 3%
COc1ccc(/C=C2/SC(=S)N(CCC(=O)O)C2=O)cc1 | 2% | -18% | -7% | -6% | -12% | 8%
C[C@@H]1CNC(=O)c2c(C(=O)N[C@@H](Cc3c[nH]c4ccccc34)C(=O)OC(C)(C)C)ncn21 | . | . | 7% | . | . | .
CC(=O)N1CCc2nc3sc(C(=O)c4ccc(F)cc4)c(N)c3c(C(F)(F)F)c2C1 | -6% | ? | . | 50µM* | -29%[59 µM] | .
Brc1nc(Br)n(Cc2ccccc2)n1 | 39% | -3% | -8% | 4% | 16% | 15%
O=[N+]([O-])c1ccc(O)c(-c2nn[nH]n2)c1 | ? | 3.2µM* | 3.4µM* | 2.8µM* | ? | -18%
O=C(Nc1ccc(C(F)(F)F)cc1)C1(c2cccs2)CCOCC1 | 42% | 4% | . | 6% | -3%[59 µM] | .
CCOC(=O)/C=C/C(=O)OCC(=O)Nc1ccc(Cl)cn1 | 24% | -13% | -15% | 3% | ? | 8%
